Source: PubChem BioAssay
PMP22 txn prim: Cell-based coincidence reporter assay to measure PMP22 gene transcription in S16 Pmp22-F2sN cells - Primary screen; S16 Pmp22-F2sN Schwann cells, FLuc/NLuc coincidence luminescence, 24 h; Potency, µM (doses to about 57.5 µM), hits mostly inhibitors; 43,000 compounds, 2% hits; active = clear falling dose curves in both reporters; inconclusive = both reporters move, but less clearly or upward; inactive = either reporter flat; the % is the NLuc reporter signal
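qHTS, 1536-well. Cells seeded, compounds added by pin tool, 24 h 37C. Nano-Glo reagent 1 (lysis/FLuc), 10 min RT, read; Stop&Glo, 10 min RT, read NLuc.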
HTT-AS act: Primary qHTS for Identification of Small Molecule Activators of Huntingtin-Antisense Promoter Activity; HEK293 HTT-AS promoter firefly luciferase reporter, 24 h; response scale: percent change from vehicle, -100% = no light; Potency, µM (highest dose often 57.5 µM), hits mostly activators; 48,000 compounds, 0.24% hits; note: nearly all actives have a fitted effect of over 55% in size
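HEK293 cells carrying firefly luciferase reporters were seeded at 2,500 per well in Opti-MEM and cultured for 24 h. They were then treated with compounds at up to 57.5 uM final for 24 h at 37 degrees C before Dual-Glo luminescence readout.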
S16 F2sN tox: Cell viability qHTS assay in S16 Pmp22-F2sN cells. S16 Pmp22-F2sN Schwann cells (luciferase reporters placed in the Pmp22 gene) viability, CellTiter-Glo, 24 h. Potency, µM (titrated, usually from 57.5 µM), usual class: cytotoxic. 43,000 compounds, 0.48% hits. AID 1508642, 2021; note: nearly all actives have a fitted effect of over 65% in size
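S16 Schwann cells carrying the Pmp22-F2sN reporter, seeded in 1536-well format, were exposed to library compounds for 24 h at 37C. Viability was read as CellTiter-Glo luminescence after 15 min at room temperature.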
HTT prom inh: Primary qHTS for Identification of Small Molecule Inhibitors of Huntingtin Promoter Activity. HEK293 HTT promoter firefly luciferase reporter, 24 h. Potency, µM (titrated, usually from 57.5 µM), usual class: inhibitors. 48,000 compounds, 0.93% hits. AID 1508623, 2021; note: nearly all actives have a fitted effect of over 50% in size
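HEK293 Fluc reporter, 2,500 cells/well, 24 h pre-culture; cpds up to 57.5 uM final, 24 h 37 degrees C; Dual-Glo, 10 min RT; normalized vehicle = 0%, zero RLU = -100%.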
FH mod: Identification of activators of human fumarate hydratase by quantitative high-throughput screening; Fumarate hydratase, mitochondrial (Homo sapiens), P07954; FH coupled MDH/diaphorase resazurin fluorescence, 15 min; Potency, µM (top dose mostly 79.9 µM), most hits filed as inhibitors; 54,000 compounds, 0.22% hits; AID 1347055, 2019; note: the screen sought activators but most active calls are inhibition curves; nearly all actives have a fitted effect of over 45% in size
Target sequence (P07954 whole entry, looked up): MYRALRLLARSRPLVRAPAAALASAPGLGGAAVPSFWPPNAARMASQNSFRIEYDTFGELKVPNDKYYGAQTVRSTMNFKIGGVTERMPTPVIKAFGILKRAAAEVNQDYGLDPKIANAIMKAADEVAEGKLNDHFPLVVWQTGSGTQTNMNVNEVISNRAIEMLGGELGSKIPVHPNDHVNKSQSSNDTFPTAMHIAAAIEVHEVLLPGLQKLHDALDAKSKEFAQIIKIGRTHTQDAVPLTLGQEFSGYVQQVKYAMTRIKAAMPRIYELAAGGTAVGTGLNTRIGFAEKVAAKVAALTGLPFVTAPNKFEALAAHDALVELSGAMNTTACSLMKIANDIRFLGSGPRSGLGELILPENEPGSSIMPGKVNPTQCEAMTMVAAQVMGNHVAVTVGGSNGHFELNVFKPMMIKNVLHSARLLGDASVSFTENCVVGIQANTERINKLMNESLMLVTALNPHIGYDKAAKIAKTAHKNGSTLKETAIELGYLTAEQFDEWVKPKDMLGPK
pS6 MEF inh: Acumen qHTS Assay for Inhibitors of the mTORC1 Signaling Pathway in MEF (Tsc2-/-, p53-/-) Cells: Sytravon; Tsc2-/- p53-/- MEF, phospho-rpS6 immunofluorescence/PI, 24 h; 44,000 compounds, 0.78% hits; AID 493208, 2011; Potency, µM (top dose mostly 38.3 µM), hits mostly inhibitors; note: nearly all actives have a fitted effect of over 50% in size
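Immunofluorescence of rpS6 phosphorylation in Tsc2-/-, p53-/- MEFs after 24 h compound exposure, normalized to propidium iodide signal. Activity is expressed as % positive cells, thresholded with 7.5 nM rapamycin.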
NLuc sat counter: Biochemical NLuc saturation counterscreen for small molecule modulators of PMP22 gene expression - Nano-Glo assay; shares compounds with PMP22 txn prim; Secreted NLuc enzyme (filtered S16 cell medium), Nano-Glo luminescence; Potency, µM (series often up to 57.5 µM), actives largely listed as inhibitors; 690 compounds, 4% hits; AID 1508638, 2021
NLuc Km ctr: Biochemical coelenterazine-based NLuc counterscreen for small molecule modulators of PMP22 gene expression - Km assay; shares compounds with PMP22 txn prim; secreted NLuc enzyme, coelenterazine luminescence, Km conditions; Potency, µM (top dose mostly 57.5 µM), actives largely listed as inhibitors; 690 compounds, 5% hits
FLuc counter: Biochemical FLuc counterscreen for small molecule modulators of PMP22 gene expression; shares compounds with PMP22 txn prim; purified P. pyralis FLuc, luminescence, 10 min; Potency, µM (doses to about 57.5 µM), actives largely listed as inhibitors; 690 tested, under 10 active; AID 1508640, 2021
S16 F2sN tox cnf: Cell viability qHTS assay in S16 Pmp22-F2sN cells - Confirmatory screen; S16 Schwann cells viability, CellTiter-Glo ATP luminescence, 24 h; Potency, µM (series often up to 57.5 µM), hits mostly cytotoxic; 690 compounds, 7% hits; shares compounds with PMP22 txn prim
PMP22 txn conf: Cell-based coincidence reporter assay to measure PMP22 gene transcription in S16 Pmp22-F2sN cells - Confirmatory screen; shares compounds with PMP22 txn prim; Potency, µM (series often up to 57.5 µM), hits mostly inhibitors; 690 compounds, 22% hits; S16 Schwann cells Pmp22-F2sN, dual luciferase, 24 h; AID 1508646, 2021; active = clear falling dose curves in both reporters; inconclusive = both reporters move, but less clearly or upward; inactive = either reporter flat; the % is the FLuc reporter signal
PMP22 HiBiT cnf: Cell-based HiBiT reporter assay to measure PMP22 protein expression in S16 Pmp22-HiBiT cells - Confirmatory screen; Potency, µM (highest dose often 27.9 µM), hits mostly inhibitors; 95 tested, under 10 active; shares compounds with PMP22 txn prim; S16 Schwann cells Pmp22-HiBiT, luminescence, 48 h
Target sequence (P25094 whole entry, looked up): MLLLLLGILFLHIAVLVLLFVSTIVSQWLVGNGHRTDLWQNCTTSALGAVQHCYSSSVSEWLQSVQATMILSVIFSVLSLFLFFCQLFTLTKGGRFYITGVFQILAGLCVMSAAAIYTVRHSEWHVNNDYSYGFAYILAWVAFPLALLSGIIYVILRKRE
Hits are given with their value; n = inactive; u = inconclusive; x = not tested or not shown. The list is not random: actives were taken first. Their share in the collection is about 3.3%. Unless noted, calls come from the whole dose curve; as a rule, active = well fitted curve in the direction sought with a large enough effect; inconclusive = small, poorly fitted or top-dose-only effect, or another doubt; inactive = no such curve, though single readings can be large; an effect the other way counts as inactive or inconclusive.

SMILES	PMP22 txn prim	HTT-AS act	S16 F2sN tox	HTT prom inh	FH mod	pS6 MEF inh	NLuc sat counter	NLuc Km ctr	FLuc counter	S16 F2sN tox cnf	PMP22 txn conf	others
O=c1c2c3c(sc2n(Cc2ccccc2F)c(=O)n1-c1ccc(Cl)cc1)CCCC3	10µM	n	n	n	n	n	n	n	n	n	u
Cc1ccccc1CC1C(=O)Nc2ccc(Br)cc21 (centres undefined)	n	n	u	u	n	n	x	x	x	x	x
COc1ccc(Br)cc1CC1C(=O)Nc2ccccc21 (centres undefined)	14µM	n	n	13µM	n	n	u	u	n	n	u	PMP22 HiBiT cnf=n
CCOc1ccccc1Nc1sc(C(=O)c2ccccc2)c(N)c1S(=O)(=O)c1ccc(C)cc1	2.8µM	n	u	n	n	n	n	n	n	n	u
OCCN1CCN(c2ncnc3c2cnn3-c2cccc(Cl)c2)CC1	n	u	n	n	n	n	x	x	x	x	x
O=C(Cn1c(-c2cccs2)cc2cc(F)ccc21)NCCCN1CCN(c2ccc(F)cc2)CC1	u	n	n	u	n	n	x	x	x	x	x	PMP22 HiBiT cnf=n
CC(=O)Nc1cc(NC(C)=O)cc(-c2nc3ccccc3[nH]2)c1	7.27µM	n	u	u	n	n	u	u	n	n	n
CCN(CC)c1ccc(NC(=O)CCCN2C(=O)C(c3ccccc3)Oc3cccnc32)c(C)c1 (centres undefined)	14.5µM	n	n	n	n	n	n	u	n	n	u
COC(=O)c1c(-c2ccc(Cl)cc2)noc1N1CCN(c2cc(C)ccc2C)CC1	5.62µM	n	u	n	n	u	n	n	n	u	17.2µM	PMP22 HiBiT cnf=u
N#Cc1cccc(-c2nc(-c3cccnc3)no2)c1	x	x	x	x	n	x	x	x	x	x	x
CCOC(=O)c1cccc(NC(=O)c2cc3cc4ccc(C)cc4nc3s2)c1	11µM	n	n	n	n	n	n	n	n	u	19µM
CCN(CC)c1ccc(NC(=O)C2COc3ccc(OC)cc3C2)c(C)c1 (centres undefined)	12µM	n	u	u	n	n	n	n	n	u	15µM	PMP22 HiBiT cnf=u
O=C(/C=C/c1ccccc1)OC[C@H]1O[C@@H](OC(=O)c2cc(O)c(O)c(O)c2)[C@H](O)[C@@H](O)[C@@H]1O	x	x	x	x	n	x	x	x	x	x	x
COc1ccc(C2=C(C)C(=O)N(Cc3ccc(C(=O)Nc4ccc(F)cc4C)cc3)S2(=O)=O)cc1	u	n	n	10µM	n	n	x	x	x	x	x
CC1=CC(=O)C(=C(C)C)CC2C(C)(O)CCC12O (centres undefined)	x	x	x	x	n	x	x	x	x	x	x
C[C@@H](Oc1cc(-n2cnc3ccc(OC4CCN(C)CC4)cc32)sc1C(N)=O)c1ccccc1Cl	x	x	x	x	n	x	x	x	x	x	x
COC(=O)c1ccc(CSc2nc3c([nH]c4ccccc43)c(=O)n2-c2cccc(Cl)c2)o1	18µM	n	n	n	n	n	u	n	n	u	6.1µM
Cc1ccc(OCC(=O)Nc2ccc3nc(SCC(=O)N4CCc5ccccc54)sc3c2)cc1	2.4µM	n	n	n	n	n	n	n	n	n	7.3µM	PMP22 HiBiT cnf=u
CCSc1ncc(Cl)c(C(=O)Nc2sc3c(c2C(=O)NCCCOC)CCCC3)n1	n	n	n	n	n	n	x	x	x	x	x
COc1ccccc1Nc1ncnc2scc(-c3ccc(F)cc3)c12	18µM	n	n	u	n	n	n	n	n	n	n
COc1c(Cl)cc(C(=O)Nc2cccc(-c3nc4ccccc4[nH]3)c2)cc1Cl	u	n	n	n	n	n	x	x	x	x	x
COC12CC3C(C(C)C1=CC(=O)O2)C(O)C(OC(C)=O)C1C(C)(C)C(OC(C)=O)CCC31C (centres undefined)	x	x	x	x	n	x	x	x	x	x	x
CCCOc1ccc(C(=O)Nc2ccc(NC(=O)c3ccccc3)c(Br)c2)cc1	u	n	u	u	n	18µM	x	x	x	x	x
CCOC(=O)c1ccc(NC(=O)Cn2cc(C(=O)c3ccc(CC)cc3)c(=O)c3ccc(C)nc32)cc1	u	n	n	n	n	n	x	x	x	x	x
Cc1cccc(NC(=O)CSc2ccc(-c3ccccn3)nn2)c1	u	n	n	n	n	u	x	x	x	x	x
COc1ccc(CCNC(=O)Cn2c(-c3cccs3)cc3cc(F)ccc32)cc1OC	u	n	n	u	n	n	x	x	x	x	x	PMP22 HiBiT cnf=u
O=C(CCCN1C(=O)C(c2ccccc2)Oc2cccnc21)Nc1ccccc1C(F)(F)F (centres undefined)	u	n	n	n	n	n	x	x	x	x	x
Nc1ccc(O)c(C(=O)O)c1	x	n	x	n	u	x	x	x	x	x	x
